Each structure is given as a SMILES string. Results filed as inconclusive are left out. A call without a number means that no potency is given here. The source made the active and inactive calls. Calls follow the shape of the dose curve; as a rule, active = well fitted cell-killing curve with a large enough effect; inconclusive = small, poorly fitted or top-dose-only effect, or effect the other way; inactive = flat fitted curve, though single readings scatter.
Potency is read from the fitted curve at half-maximal effect.

This experiment is described as follows: MultiTox-Fluor Cytotoxicity Assay - LYMP1-002 - Live Cells (AID 955). The note with it: LYMP1-002 lymphoblastoid live-cell protease fluorescence viability; series mostly up to 46.1 µM. The text has this:
NIH Chemical Genomics Center [NCGC]
NIH Molecular Libraries Screening Centers Network [MLSCN]
National Institutes of Environmental Health Sciences [NIEHS]
National Toxicology Program [NTP]
We have developed a 1536-well cell-based assay for quantitative high throughput screening (qHTS) against a number of cell lines to determine in vitro cytotoxicity of small molecules. This particular assay uses a human lymphoblastoid cell line (LYMP1-002) purchased from Coriell Institute.
NCGC Assay Protocol Summary:
The MultiTox-Fluor Cytotoxicity Assay (Promega) is a homogeneous method to simultaneously measure the relative number of live and dead cells in culture by detecting changes in cell membrane integrity. There are two fluorogenic peptide substrates in the assay reagent. Viable cells are determined when the cell-permeant substrate (GF-AFC) enters the cell and is cleaved by protease from live cells resulting in liberated fluorophore. This live-cell protease activity restricted to viable cells is proportional to cell number. The dead cells are determined by using fluorogenic cell-impermeant peptide substrate (bis-AAF-R110) which cleaved by dead cell proteases leaking from damaged cell membrane.
Using the MultiTox-Fluor Cytotoxicity Assay, the relative number of live cells was measured in the lymphoblastoid cell line with complete culture medium following compound treatment for 16 hours. The assay was performed in opaque black Kalypsys 1536-well plates. In the screen, tetraoctylammonium bromide was used as positive control. Library compounds were measured for their ability to cause acute toxicity in the cell line, as reflected by a decrease in live cell protease activity, in a concentration-dependent manner. […] AC50 values were determined from concentration-response data modeled with the standard Hill equation.
qHTS protocol for MultiTox-Fluor Cytotoxicity assay
[Step] [Parameter] [Value] [Description]
1. Reagent; 5 uL; 2500 lymphoblastoid cells/well
2. Time; 5 hr; 37 C incubation
4. Controls; 23 nL; Tetraoctylammonium bromide 6.4pM to 92 uM
5. Time; 16 hr; 37 C incubation
6. Reagent; 5 uL; MuliTox-Fluor Assay reagent
7. Time; 60 min; Room Temperature
8. Detection; live-cell fluorescence (Ex/Em=405/510); EnVision plate reader
Keywords: cell viability, cytotoxicity, lymphoblastoid cell line, fluorescence, NTPHTS, NTPHTS_NCGC, NIEHS, EPA, DSSTox, MLSMR, MLSCN, NIH Roadmap, qHTS, NCGC
Consider `CC(=O)Oc1ccc(C(c2ccc(OC(C)=O)cc2)c2ccccn2)cc1`, for which the Potency entry was “inactive”. The same measure for `NC(=NCCCCCCN=C(N)/N=C(\N)Nc1ccc(Cl)cc1)/N=C(\N)Nc1ccc(Cl)cc1`: 15.8 µM (active); for `C[C@]12CC[C@@H]3c4ccc(O)cc4CC[C@H]3[C@@H]1CC[C@@H]2O`: “inactive”. Consider `C=CCc1ccc(O)c(OC)c1`, for which the Potency entry is “inactive”. The result for `COc1cccc2c1C(=O)c1c(O)c3c(c(O)c1C2=O)C[C@@](O)(C(C)=O)C[C@@H]3O[C@H]1C[C@H](N)[C@H](O)[C@H](C)O1` reads 3.98 µM (active). As for `O=C1OC(c2ccc(O)cc2)(c2ccc(O)cc2)c2ccccc21`, the Potency entry was “inactive”. With `COC1=CC(=O)C[C@@H](C)[C@]12Oc1c(Cl)c(OC)cc(OC)c1C2=O`, the Potency entry is “inactive”. For `Oc1c(Cl)cc(Cl)cc1Sc1cc(Cl)cc(Cl)c1O`, the Potency entry was “inactive”. Consider `CC(=O)O[C@]1(C(C)=O)CC[C@H]2[C@@H]3C[C@H](C)C4=CC(=O)CC[C@]4(C)[C@H]3CC[C@@]21C`, for which the Potency result is “inactive”. For the compound `O=c1ccc2ccccc2o1`, the Potency result is “inactive”.

As to `CCCCCCc1ccc(O)cc1O`, the Potency entry is “inactive”. Turning to `CC(O)C(=O)O` (stereo not drawn), the Potency result is “inactive”. For `CC/C(=C(/CC)c1ccc(O)cc1)c1ccc(O)cc1`, the Potency entry is “inactive”.

As to `Nc1ccc(C(=O)O)cc1`, the Potency entry was “inactive”. `CN(C)/N=N/c1nc[nH]c1C(N)=O`: the Potency result was “inactive”. On to `COc1cccc2c1C(=O)c1c(O)c3c(c(O)c1C2=O)C[C@@](O)(C(=O)CO)C[C@@H]3O[C@H]1C[C@H](N)[C@H](O)[C@H](C)O1`, for which the Potency was 5.01 µM (active). For the compound `O=C(O)CCCCC(=O)O`, the Potency result is “inactive”. The result for `C=C(CC)C(=O)c1ccc(OCC(=O)O)c(Cl)c1Cl` reads “inactive”.

The values above are taken from PubChem BioAssay (NCATS).
